# Measured values published in PubChem BioAssay (NCI).
# This is part of a sample that, as a whole, favours compounds with a hit. Of some 79,000 tested, about 15% had one in any assay. Values without a mark were called inactive. The source made the active and inactive calls. Cut-off read from the data, not from the text of the source: active = growth inhibition above about 70%; inactive = the rest.
# Assay: NCI Yeast Anticancer Drug Screen. Data for the rad50 strain (AID 155);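 note: 0% = growth of vehicle-only cultures of the same strain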
# Conditions: S. cerevisiae rad50 strain growth inhibition, hits give high values
# Experimental: Growth inhibition of yeast strains with defined genetic alterations is measured as a screen for potential anti-cancer activity. Selected strains with alterations in DNA damage repair or cell cycle control were exposed to compounds and growth inhibition was measured relative to vehicle treated controls. The strain used in this assay is rad50
# [1] = at 5.0 µM (retest, dose inferred, filed as 0.5)
# [2] = at 50.0 µM (retest, dose inferred, filed as 5.0)
Structure (SMILES),growth inhibition (at 1.2 µM),growth inhibition (at 3.7 µM),growth inhibition [1],growth inhibition (at 11.0 µM),growth inhibition (at 33.0 µM),growth inhibition [2],growth inhibition (at 50.0 µM),growth inhibition (at 100.0 µM)
COC(=O)c1ccc2c(c1)Cc1ccccc1-2,2%,10%,0%,13%,12%,-11%,72.5% (active),32%
CC1=CCCC2C1(C)CCC(C)C2(C)Cc1cc(O)ccc1O (stereo not given),-3%,19%,22%,51%,98% (active),96% (active),88.9% (active),93% (active)
Cc1cc(Cl)ccc1NC(=O)/C(Cl)=C1/Sc2ccccc2NC1=O,2%,24%,47%,29%,3%,82% (active),72% (active),24%
CN(C)c1ccc(N=Nc2ccccn2)cc1,-29%,-18%,100% (active),26%,94% (active),100% (active),81.6% (active),96% (active)
Cc1cccc(/C=N/NC(=S)N(C)CCc2ccccn2)n1,91% (active),94% (active),16%,96% (active),98% (active),99% (active),78.6% (active),98% (active)
